Screening results: PubChem, National Center for Advancing Translational Sciences (NCATS)
Pf growth 96h – P. falciparum growth inhibition at 96 hours | AID 504834 | 320,000 compounds, 6.9% hits | Potency, µM (top dose mostly 28.7 µM), inactives show at the highest dose activity change, negative = inhibition, actives largely listed as inhibitors | P. falciparum luciferase reporter growth, 96 h; also: potency is read from the fitted curve at half-maximal effect; % is scaled to controls: 0 for no effect and ±100 for the full control effect
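Infected RBCs, 2% Hct / 0.05% parasitemia final; luciferase-reporter P. falciparum; cpd 96 h, 37 C, 5% CO2; luciferase detection reagent; luminescence.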
Pf growth 48h – inhibits P. falciparum growth in the first generation, 48 h. P. falciparum luciferase growth in erythrocytes, 48 h. AID 504832. Potency, µM (doses to about 28.7 µM), inactives show at the highest dose activity change, negative = inhibition, most hits filed as inhibitors. 310,000 compounds, 5.9% hits; also: potency is read from the fitted curve at half-maximal effect; % is scaled to controls: 0 for no effect and ±100 for the full control effect
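Luciferase-expressing P. falciparum in infected erythrocytes (2% hematocrit, 0.1% parasitemia final) in RPMI 1640/0.5% Albumax were exposed to compound for 48 hours at 37 C, 5% CO2; growth read as luminescence.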
Shiga inhibitor – blocks Shiga toxin action in Vero cells. Vero cells, Shiga toxin protein synthesis inhibition reporter. 290,000 compounds, 9.2% hits. AID 2315. inhibition, % at 38.7 µM; in the data active = inhibition mostly above about 28%, no sharp cut-off; inactive = mostly below about 43%; also: 0% is about no effect
HCMV inh – inhibitors of human cytomegalovirus; AID 1259415; HFF cells, HCMV-luciferase reporter, 72 h; active compounds read low; activity change, negative = inhibition, % at 57.5 µM; 410,000 compounds, 4.5% hits; in the data active = activity change below about -60%; inconclusive = no clear call, values can overlap the other calls; inactive = above about -39%; also: % is scaled to controls: 0 for no effect and ±100 for the full control effect
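Screen run at 2 compound doses on HFFs infected with reporter HCMV, MOI 1 PFU/cell. Luciferase activity from cell lysates at 72 h post infection gave inhibition relative to buffer-only and Salinomycin wells.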
HCV inhibitor – inhibitors of hepatitis C virus infection | Huh7.5.1 HCVcc-Cre infection, luciferase reporter, 44 h | Potency, µM (titrated, usually from 41.8 µM), without a hit: at the highest dose activity change, negative = inhibition, usual class: inhibitors | 340,000 compounds, 3.4% hits | AID 651820; also: potency is read from the fitted curve at half-maximal effect; % is scaled to controls: 0 for no effect and ±100 for the full control effect
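Cells (1,000/well) were plated 4 h before compound, then infected with HCVcc-Cre virus (~0.5 moi). After 44 h further culture, infection was read as luciferase luminescence following a 15 min substrate incubation at room temperature.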
Cycloheximide cs – counter-screen hit for Shiga toxin inhibitors, cycloheximide | cell reporter, cycloheximide protein synthesis inhibition counterscreen | 300,000 compounds, 12% hits | AID 2314 | max response, %; in the data active = max response mostly above about 13%, no sharp cut-off; inactive = mostly below about 14%; also: read at 38.3 µM for the half of the compounds with a filed dose; 0% is about no effect
The depositor's hits bear a star; i = inactive; ? = inconclusive; / = no result shown. Only some compounds are listed: those with a hit (about 21% of all), similar ones and a draw of the others. Unless noted, calls follow the shape of the dose curve; as a rule, active = well fitted inhibition curve with a large enough effect; inconclusive = small, poorly fitted or top-dose-only effect, or another doubt; inactive = no such curve, though single readings can be large or run the other way.

SMILES | Pf growth 96h | Pf growth 48h | Shiga inhibitor | HCMV inh | HCV inhibitor | Cycloheximide cs
COc1ccccc1NS(=O)(=O)c1ccc(NC(=O)CCNC(=O)c2ccco2)cc1 | 8.3µM* | ? | 4 | -12 | 4% | -1
c1ccc(C(c2c[nH]c3ccccc23)c2c[nH]c3ccccc23)nc1 | -18% | / | 17 | 23 | 0% | -1
COc1ccc(-c2nnc3sc(COc4ccccc4)nn23)cc1 | 8% | 8% | -11 | 6 | -13% | -3
CN1C(=O)N(C)C2(c3ccccc3)NC(=O)NC12c1ccccc1 (stereo unspecified) | ? | -6% | 26 | 0 | 21% | -2
O=C(Nc1ccccc1OC(F)F)c1ccn2ccnc2n1 | / | / | / | 9 | / | /
Cc1cccc(C)c1NC(=O)N1CC=CCC1 | -17% | 5% | -9 | -4 | 10% | 3
O=C(Nc1nc2c(s1)CCCC2)c1cc2n(n1)C(C(F)(F)F)CC(C1CC1)N2 (stereo unspecified) | ? | -29% | 40 | 10 | -11% | 19*
CC(=O)Nc1ccc(N/C=C/C(=O)c2ccco2)cc1 | 5% | 232% | 76* | 56 | -1% | 59*
CC(C)Oc1ccc(C2CC(=O)N(c3cccc(Br)c3)C2=O)cc1 (stereo unspecified) | 22% | 5% | 18 | 22 | -3% | 3
CC1CCCC(NC(=O)c2ccc(F)c(S(=O)(=O)N3CCOCC3)c2)C1C (stereo unspecified) | ? | ? | / | -33 | -9% | /
CN1CCN(c2nc(-c3cc4ccccc4o3)cs2)CC1 | 154% | 107% | 85* | -4 | -11% | 48*
COc1cc2c(cc1OC)C(NC(=O)C(F)(F)F)C/C2=N\O (stereo unspecified) | 13% | 13µM* | -15 | 8 | -9% | -9
O=C(NCC1CCCO1)C(c1ccc(F)cc1)N(Cc1ccc2c(c1)OCO2)C(=O)c1ccc(CN2CCOCC2)o1 (stereo unspecified) | 1% | -29% | -5 | -1 | 12% | -5
CCOC(=O)CSc1nc2ccc(NC(=O)c3ccc(F)cc3)cc2s1 | / | / | / | 22 | / | /
O=C(O)c1ccc(/C=N/NC(=O)c2cc(-c3ccc4c5c(cccc35)CC4)n[nH]2)cc1 | ? | 0% | 10 | ? | 13% | 1
CC1CCN(CC(=O)c2ccccc2Cl)CC1 | ? | ? | 31* | -3 | 22% | 14
Cc1cccc(NC(=O)CSc2nc(-c3ccco3)nc3cc(=O)[nH]n23)c1 | -29% | ? | / | -15 | / | /
COc1ccc(-c2nc(NC(=O)c3cc(C(C)(C)C)nn3C)sc2C)cc1 | 18% | / | 14 | / | 5.6µM* | 6
CC(C)c1onc(C(=O)NCCc2ccccc2)c1[N+](=O)[O-] | ? | 17% | 82* | -25 | 3% | 53*
COCC(C)Nc1ncnc2c1cnn2-c1ccc(Cl)cc1 (stereo unspecified) | / | / | 101* | 67 | ? | 33*
O=C(CNS(=O)(=O)c1ccc(Cl)cc1)N1CCN(c2ccc(F)cc2)CC1 | / | / | / | -10 | ? | /
COc1ccc(NC(=O)Nc2ccc(C)cc2OC(F)F)cc1OC | -1% | ? | 21 | -2 | 6.3µM* | 1
CC(C)OC(=O)/C(=C\C=C\c1ccccc1)NC(=O)c1ccccc1 | 10% | 12µM* | 14 | -2 | -5% | 9
CCOC(=O)c1[nH]ncc1CN1CCCC(C(=O)c2ccc(C(C)(C)C)cc2)C1 (stereo unspecified) | 11% | -9% | 22 | -17 | -5% | -2
CN(CC(=O)Nc1ccc2c(c1)OCO2)S(=O)(=O)c1cccs1 | ? | 84% | 67* | 53 | -3% | 47*
SMILES | Pf growth 96h | Pf growth 48h | Shiga inhibitor | HCMV inh | HCV inhibitor | Cycloheximide cs
Cc1c(O)ccc(/C(Cc2ccc3ccccc3n2)=N\O)c1O | 229% | 259% | 121 | 2 | 11µM* | 16
COc1cc(-c2ccc3ncc(-c4cccc(C(F)(F)F)c4)n3n2)cc(OC)c1OC | / | / | / | -95* | / | /
O=C(Nc1ccc(O)c(-c2nc3ccccc3o2)c1)C1(c2ccc(Cl)cc2)CCCC1 | ? | 2.3µM* | 8 | 14 | ? | 14
CCn1nnnc1SCC(=O)Nc1ccc(OC)cc1 | 15µM* | 24% | 34* | 32 | 2% | 13
Cc1ccc(C(=O)NC2CCc3ccccc3C2=O)cc1 (stereo unspecified) | 462% | i | 65* | 75 | -9% | 30*
Cc1cccc(C)c1NC(=O)C1(C)CSCC(=O)N1CCc1ccc(O)cc1 (stereo unspecified) | / | / | / | -7 | / | /
CCN1CCN(CCC(=O)Nc2cccc(C)c2)CC1 | -3% | 5% | -7 | 30 | 6% | -1
Cc1cc(=O)oc2cc(OCC(=O)N3c4ccccc4CC3C)ccc12 (stereo unspecified) | ? | ? | -3 | -4 | -6% | -1
COc1cccc(C(N)CC(=O)O)c1 (stereo unspecified) | 8.3µM* | 15% | -4 | / | 6% | -2
Cc1cc2nc(CS)[nH]c2cc1C | ? | ? | 60 | -17 | ? | 17*
COc1ccc(C(=O)NCC(c2ccc(N(C)C)cc2)N2CCc3ccccc32)cc1 (stereo unspecified) | / | / | / | -71* | / | /
O=C(CCCOC(=O)c1ccc(O)cc1O)c1ccccc1 | -19% | 7% | / | -26 | -22% | /
O=C(Nc1ccncc1)C1CCN(S(=O)(=O)c2ccccc2)CC1 | -15% | ? | / | -2 | -10% | /
COCc1cc(CN(C)C(=O)C2CCC(=O)N(Cc3cccc(OC)c3)C2)[nH]n1 (stereo unspecified) | 9.3µM* | 1% | 4 | -19 | 17% | -4
CCOC(=O)COc1ccc2c(c1)C(=O)CC1(CCCCC1)O2 | ? | / | -9 | 55 | 6% | -6
COc1ccc(CN2C(=NC(=O)C3CCCCC3)SC3CS(=O)(=O)CC32)cc1 (stereo unspecified) | 15µM* | ? | -7 | -30 | 2% | -5
Cc1nc(N2CCCCC2)c2c(C)c(C(=O)Nc3ccccc3C(F)(F)F)sc2n1 | ? | 9.3µM* | 41 | ? | ? | -5
O=C(NC(=S)Nc1ccc(N2CCCCC2)c(Cl)c1)c1ccc2c(c1)OCCO2 | ? | ? | -2 | -63* | 3.5µM* | -4
CN(c1ncc(C(F)(F)F)cc1Cl)N1C(=O)c2cccc([N+](=O)[O-])c2C1=O | 36% | 1% | -6 | 27 | 7% | -3
Cc1cccn2c(=O)c3cc(C(N)=S)c(=N)n(CCCN4CCOCC4)c3nc12 | ? | ? | 8 | -64* | ? | 0
CC(Sc1nnc(C(F)(F)F)n1C)C(=O)Nc1ccc(S(N)(=O)=O)cc1 (stereo unspecified) | 2% | 0% | -3 | 17 | 0% | 7
Cc1ccc(CN2CCN(Cc3cnc(N4CCOCC4)s3)CC2CCO)o1 (stereo unspecified) | 30% | 2% | -5 | -10 | 10% | 0
COc1cc(C(=O)NCC(=O)Nc2c(C)cccc2C)ccc1OCc1ccccc1 | -50% | ? | / | 0 | ? | /
CCN(CC)S(=O)(=O)c1cccc(C(=O)Nc2nc3cc4c(cc3s2)OCCO4)c1 | 17% | / | 19 | -98* | 2.2µM* | 9
COc1ccc(NC(=O)C(=O)NCCCn2ccnc2)cc1 | 9% | 16% | 20 | -60* | 9% | 4
CC(=O)c1ccc(N2CCN(C(=O)C3CCCN(c4ncnc5c4nc4n5CCCCC4)C3)CC2)cc1 (stereo unspecified) | ? | 13µM* | -2 | 9 | ? | -2
COc1ccc(S(=O)(=O)N2CCN(c3nc(-c4cccnc4)nc4ccccc34)CC2)cc1 | 2.1µM* | 2.9µM* | / | -6 | ? | /
CC(=Nc1ccccc1)C1=C(O)C(Cc2ccccc2)NC1=O (stereo unspecified) | / | / | / | -76* | 21% | /
